BAZ2B block: qHTS Assay for Inhibitors of BAZ2B; AlphaScreen BAZ2B-H3K14Ac peptide displacement; Potency, µM (series often up to 114 µM), for the others: at the top dose activity change, negative = inhibition, most hits filed as inhibitors; actives 4.4% (n = 360,000); AID 504333, 2011; further: on the % scale 0 is the no-effect control and ±100 the full control effect; nearly all actives have a fitted effect of over 60% in size
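AlphaScreen displacement: compounds (up to 110uM) incubated 30 min at room temperature with a preformed 50 nM BAZ2B/50 nM biotinylated H3K14Ac peptide complex in PBS pH 7.4 with Tween-20. Donor and acceptor beads at 10 ug/mL final added, 20 min light-protected before reading.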
G9a inh: qHTS Assay for Inhibitors of Histone Lysine Methyltransferase G9a; Potency, µM (highest dose often 102 µM), for inactives: at the top dose activity, negative = inhibition, actives largely listed as inhibitors; Histone-lysine N-methyltransferase EHMT2 (Homo sapiens), Q96KQ7; actives 8.8% (n = 350,000); G9a H3K9 monomethylation, AlphaScreen, 2 h; AID 504332, 2011; further: on the % scale 0 is the no-effect control and ±100 the full control effect; nearly all actives have a fitted effect of over 75% in size
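Quantitative HTS format: methyltransferase activity on a biotin-tagged H3K9 peptide is measured by AlphaScreen, using a rabbit anti-monomethyl-H3K9 antibody with streptavidin donor and anti-IgG acceptor beads. Final levels are 20 nM enzyme, 500 nM peptide, 20 uM SAM; 2 h RT.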
GLS inh: qHTS for Inhibitors of Glutaminase (GLS). Glutaminase kidney isoform, mitochondrial (Homo sapiens), O94925. GLS enzymatic activity, qHTS titration. Potency, µM (highest dose often 45.5 µM), inactives show at the top dose activity change, negative = inhibition, hits mostly inhibitors. actives 0.21% (n = 410,000). AID 624170, 2012; further: on the % scale 0 is the no-effect control and ±100 the full control effect
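hKGA in 45 mM KH2PO4 pH 8.2, 0.02% Tween-20 with pin-transferred compounds; 1 mM L-glutamine (stock) plus glutamate oxidase/HRP/Amplex Red coupling added. Fluorescence read initially and after 30 min at RT.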
HP1b chromo inh: HTS for Inhibitors of HP1-beta Chromodomain Interactions with Methylated Histone Tails. Potency, µM (highest dose often 114 µM), inactives show top-dose activity change, negative = inhibition, most hits filed as inhibitors. AlphaScreen HP1-beta / biotin-H3K9me3 peptide binding. actives 0.56% (n = 390,000). Chromobox protein homolog 1 (Homo sapiens), P83916. AID 540317, 2011; further: nearly all actives have a fitted effect of over 70% in size
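AlphaScreen: HP1-beta (50 nM) preformed 30 min with biotin-H3(1-18)K9me3 peptide (50 nM) in PBS pH 7.4, 0.01% Tween-20. Compound added for 30 min at RT, then streptavidin donor/nickel chelate acceptor beads (10 ug/mL) for 30 min.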
JMJD2A Tudor: qHTS Assay for Inhibitors of JMJD2A-Tudor Domain; AlphaScreen JMJD2A-Tudor / H3K4me3 peptide binding; Potency, µM (highest dose often 114 µM), inactives show at the highest dose activity change, negative = inhibition, hits mostly inhibitors; actives 4.4% (n = 390,000); further: on the % scale 0 is the no-effect control and ±100 the full control effect; nearly all actives have a fitted effect of over 50% in size
The depositor's hits bear a star; ? = inconclusive; / = no result given; [ ] = remark or other dose. Most compounds without a hit are left out; they make up all but 10% or so of the library. The call rests on the fitted dose curve; in most records, active means well fitted curve in the direction sought with a large enough effect; inconclusive means small, poorly fitted or top-dose-only effect, or another doubt; inactive means no such curve, though single readings can be large; an effect the other way counts as inactive or inconclusive. Potency means the concentration at half of the fitted maximal effect.

SMILES | BAZ2B block | G9a inh | GLS inh | HP1b chromo inh | JMJD2A Tudor
CC(=O)c1c(C)[nH]c(C(=O)Nc2nc(-c3ccc(Cl)cc3)cs2)c1C | 6% | ? | -1% | 1% | -26%
CCNS(=O)(=O)c1ccc(NC(=S)NCc2ccco2)cc1 | -8% | 14µM* | -5% | -11% | -19%
CCCOc1ccccc1-n1sc2c(c1=S)-c1cc(OC)cc3c1N(C(=O)C3=O)C2(C)C | 2µM* | ? | 7% | -81% | 2.5µM*
CCCCOc1cccc(C2C(C(=O)c3ccc(C)o3)=C(O)C(=O)N2c2nnc(C)s2)c1 (stereo unspecified) | -24% | / | -7% | 4% | ?
Cc1ccc2c(C)c(C(=O)N(Cc3ccncc3)CC3CCCO3)oc2c1C (stereo unspecified) | -10% | / | 0% | 14% | -28%
Cc1cccc(C)c1OCC(=O)N(Cc1ccc(Cl)cc1)CC1CCCO1 (stereo unspecified) | 42% | 16%[59 µM] | -4% | 54% | 12%
COc1ccc(N2CCN(C(=O)c3cc4c(-c5ccccc5F)nn(C)c4s3)CC2)cc1 | / | 11µM* | -8% | ? | 11µM*
Cc1ccc(SCc2cc(=O)[nH]c(/N=C(\N)Nc3ccccc3Sc3ccccc3)n2)cc1 | 4% | -1%[59 µM] | 6% | 25% | -19%
CC(C)Cn1c(CN2CCN(c3cccc(Cl)c3)CC2)nc2c1c(=O)[nH]c(=O)n2C | -1% | -32%[59 µM] | 2% | 46% | ?
CC(=O)N1CCC(C(=O)Nc2ccc(S(=O)(=O)N3CCCCC3)cc2)CC1 | -1% | / | 5% | 24% | -9%
CCN(CC)CCNC(=O)C(=O)Nc1c2c(nn1-c1ccc(F)cc1)CSC2 | -5% | -37%[59 µM] | 3% | 29% | -9%
Cn1c(Cc2ccccc2)nnc1SCC(=O)c1cccs1 | 0% | 50µM* | -4% | 44% | -2%
N#Cc1c(N)c(C#N)c(-c2ccc(O)cc2)c2c1CCCC2 | -1% | 0% | 14% | 38% | -9%
N#Cc1nc(-c2ccc(OCc3ccccc3)cc2)oc1NCCCn1ccnc1 | 18µM* | ? | 9% | 45µM* | 28µM*
Oc1ccc(/C=N/N(Cc2ccccc2)c2ccccc2)c(O)c1O | 28µM* | 28µM* | ? | ? | 56µM*
CN(C)c1ccc(/C=N/NC(=O)c2ccccc2O)o1 | 3% | 28µM* | 0% | 9% | -21%
C/C(=C\c1ccccc1)CN1CCN(C)CC1 | ? | 13µM* | 1% | ? | -100%
Nc1nc(-c2ccco2)cs1 | -5% | 45µM* | 20% | 11% | -7%
O=C1[C@@H]2C(c3cccnc3)=NO[C@@H]2C(=O)N1c1ccc(Br)cc1 | -4% | 8.9µM* | -9% | -27% | ?
O=C(/C(=C(\[O-])c1ccccc1)[n+]1ccc2ccccc2c1)c1ccc(Cl)cc1 | 0% | 20µM* | -11% | 31% | -10%
C/C(=N\NC(=O)c1ccc(N(C)C)cc1)c1ccc(C)c(C)c1 | -7% | 45µM* | -10% | 9% | -22%
Cc1nnc(NC(=O)c2cccc(S(=O)(=O)N3CCOCC3)c2)s1 | 2% | 20%[12.7 µM] | 5% | 35% | 6%
CSC1=NC(C)(C)C=C(/C=C/c2ccc(Cl)cc2Cl)N1 | ? | 50µM* | -1% | ? | ?
O=C(CN1CCN(c2ccc(O)cc2)CC1)Nc1cc(S(=O)(=O)N2CCCCC2)ccc1Cl | / | 7.9µM* | -10% | 50µM* | ?
COCCn1c(SCc2cccc(F)c2)nc2cc(C(=O)OC)ccc2c1=O | 25% | 107% | -2% | 69% | 14%
SMILES | BAZ2B block | G9a inh | GLS inh | HP1b chromo inh | JMJD2A Tudor
O=C(ONC1=NCCCCC1)c1cccc([N+](=O)[O-])c1 | 3% | 4% | 22µM* | 0% | -5%
O=C(Nc1ccccc1Br)C1CC(=O)N(c2ccc3c4c(cccc24)CC3)C1 (stereo unspecified) | -6% | 3%[59 µM] | 7% | 18% | -8%
CC[n+]1c(/C=C/C=C/N(C(C)=O)c2ccccc2)sc2cc(OC)ccc21 | 45µM* | ? | 3% | ? | 56µM*
O=C(COc1ccc(Br)cc1)N/N=C1/SCC(=O)N1Cc1ccco1 | ? | -44% | 0% | ? | 16µM*
COc1cc(C(=O)NCC(c2cccs2)S(=O)(=O)c2ccc(F)cc2)cc(OC)c1OC (stereo unspecified) | -22% | 9%[59 µM] | -1% | 35% | -18%
CCC(CO)Oc1cc(NCc2ccc(Cl)cc2)c2ncn(C(C)C)c2c1 (stereo unspecified) | / | / | -3% | -21% | 50µM*
CC(C)OCCCNc1ncc2c(n1)CC(c1ccc(N(C)C)cc1)CC2=O (stereo unspecified) | -38% | 35µM* | 27% | -9% | ?
Cc1ccc(NC(=O)CN2CCOCC2)cc1S(=O)(=O)N1CCCCC1 | / | / | 9% | 31% | -8%
O=C(Nc1ccccc1)c1cc(C2COCCN2C(=O)C2CC2)on1 (stereo unspecified) | / | / | 1% | / | /
COC(=O)[C@]12CCCCC=C1N(Cc1ccco1)C(=O)[C@H](CC(=O)NCc1ccc(C)o1)C2 | / | / | -1% | / | /
O=C(CCN1CCN(c2ccccc2)CC1)N/N=C/c1ccc(O)c(O)c1O | 8.9µM* | 8.9µM* | ? | 28µM* | 40µM*
CS(=O)(=O)N1CCC2(CCCN(C(=O)Nc3cccc(C#N)c3)C2)CC1 | / | -9%[12.7 µM] | / | / | /
CN(Cc1ccccc1)c1ccc(C(CC(N)=O)NC(=O)c2ccccc2)cc1[N+](=O)[O-] (stereo unspecified) | ? | / | 8% | -3% | -32%
O=C(Cn1cnc([N+](=O)[O-])n1)c1ccc(O)c(O)c1 | 79µM* | 8.9µM* | -6% | 18% | ?
CCSC1(SCC)N=C(N)C2(C#N)C(c3ccc(F)cc3)C12C#N (stereo unspecified) | -23% | 40µM* | 8% | 44% | -6%
Cc1cc(C)cc(N2CCn3c2nc2c3c(=O)n(Cc3c(F)cccc3Cl)c(=O)n2C)c1 | -13% | -2%[59 µM] | -11% | 33% | -11%
O=C(O)c1cc(-c2cccs2)nn1-c1ccccc1 | -38% | 45µM* | 0% | 28% | -4%
COc1cc2nc(NCCc3cccc(C)c3)n3nc(-c4ccccc4)nc3c2cc1OC | -31% | -12%[59 µM] | -8% | 28% | -5%
COc1ccc(NC(=O)Cc2coc3cc(C)c(C(C)C)cc23)cc1S(=O)(=O)N1CCOCC1 | ? | 10µM* | 8% | 8% | -30%
COc1ccc(O)c(C(=O)c2cnn(-c3ccccc3)c2)c1 | -27% | 4.5µM* | 14% | -15% | -32%
CCOc1cc(C(=O)Nc2cc3c(cc2N2CCCC2)n(C)c(=O)c(=O)n3C)cc(OCC)c1OCC | -21% | 10µM* | -8% | 25% | -22%
Cc1ccc(S(=O)(=O)Nc2c(C(=O)O)[nH]c3ccccc23)cc1C | ? | 16µM* | -8% | 48% | -26%
Nc1ncc(-c2ccc([N+](=O)[O-])cc2)cn1 | -6% | 3% | 8% | 24% | -13%

Screening results deposited in PubChem BioAssay by National Center for Advancing Translational Sciences (NCATS).
